Values joined by “and” are separate entries in the source; they are usually repeats but may differ in a detail not shown here. Identical values can stand only once. The source holds several records for some structures; these can differ, active in one and inactive in another. Active and inactive are the calls of the source. How the source made its calls: active means hit-call score of the fitted dose curve at least 0.9, where 1 is the maximum; inactive means score below 0.9.
How the values were obtained:
[1] = ATG_E_Box_CIS: Attagene CIS-FACTORIAL HepG2 Assay for human Enhancer Box (E-box) (AID 2282936); conditions: HepG2 E-box cis-reporter transcription, actives raise or lower the signal
Outline: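 DMSO served as negative control and baseline for bidirectional fitting. Human hepatoma HepG2 cells, transiently transfected with cis-reporter constructs, were dosed 24 h; reporter mRNA read by RT-PCR and capillary electrophoresis.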

[2] = ATG_M_61_CIS: Attagene CIS-FACTORIAL HepG2 Assay for M61 Transcription Factor (Internal Marker) (AID 2282937); conditions: HepG2 Attagene CIS-FACTORIAL M61 internal marker reporter; actives raise or lower the signal
Outline: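 Background-control endpoint: HepG2 cells with cis-regulated reporter constructs, 24 h exposure, reporter mRNA detected via fluorescent primer extension and capillary electrophoresis; values from bidirectional fitting with DMSO baseline.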

[3] = ATG_M_19_CIS: Attagene CIS-FACTORIAL HepG2 Assay for M19 Transcription Factor (Internal Marker) (AID 2282939); conditions: HepG2 Attagene CIS-FACTORIAL M19 internal marker reporter; actives raise or lower the signal
Outline: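 Transfect HepG2 with MRTU reporter library → dose chemical, 24 h → isolate total RNA, reverse-transcribe with oligo(dT) → PCR, 6-FAM label, HpaI cut (2 h, 37 C) → capillary electrophoresis. Bidirectional fit vs DMSO.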

[4] = ATG_ERE_CIS: Attagene CIS-FACTORIAL HepG2 Assay for Estrogen Response Element (ERE) (AID 2282940); conditions: HepG2 ERE cis-reporter, Attagene RNA transcript; actives raise or lower the signal
Outline: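 Transient MRTU transfection of human HepG2; cis-element promoters; 24 h dosing; total RNA → RT (oligo dT) → PCR → 6-FAM primer extension → HpaI digest → CE fluorescence. Bidirectional fit, DMSO baseline.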

[5] = ATG_Ets_CIS: Attagene CIS-FACTORIAL HepG2 Assay for human Erythroblast Transformation Specific (ETS) (AID 2282941); conditions: HepG2 ETS cis-reporter transcription, actives raise or lower the signal
Outline: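 HepG2 cells transiently transfected with cis-promoter reporter transcription units were dosed for 24 h; reporter mRNA was measured by RT-PCR, 6-FAM primer extension, HpaI digestion and capillary electrophoresis, with bidirectional fitting against DMSO baseline.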

[6] = molecular target: Hepatocyte nuclear factor 3-beta (Homo sapiens) (UniProt Q9Y261); assay: ATG_FoxA2_CIS: Attagene CIS-FACTORIAL HepG2 Assay for human Forkhead box A2 (FOXA2) (AID 2282942); conditions: HepG2 cis-reporter transcription factor activity, 24 h; actives raise or lower the signal
Outline: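 Measured: reporter mRNA induction or loss in HepG2 transiently carrying multiple cis-regulated reporter units, 24 h after dosing. Quantified by RT-PCR plus capillary electrophoresis, normalised to DMSO.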

[7] = ATG_FoxO_CIS: Attagene CIS-FACTORIAL HepG2 Assay for human Forkhead box O (FoxO) (AID 2282943); conditions: HepG2 Attagene cis-reporter, FoxO element, mRNA; actives raise or lower the signal
Outline: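 HepG2, transient MRTU transfection (cis element, endogenous TFs). Dose 24 h. TriZol RNA → oligo(dT) RT → PCR → 6-FAM primer extension → HpaI cut → CE. Gain/loss vs DMSO.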

[8] = ATG_GATA_CIS: Attagene CIS-FACTORIAL HepG2 Assay for human GATA Binding Protein (AID 2282944); conditions: HepG2 GATA cis-element reporter, Attagene multiplex mRNA; actives raise or lower the signal
Outline: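 Transient MRTU transfection, HepG2, 24 h compound exposure. Total RNA → oligo(dT) RT → PCR → 6-FAM primer extension → HpaI cut → CE. Bidirectional fit vs DMSO.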

[9] = ATG_GLI_CIS: Attagene CIS-FACTORIAL HepG2 Assay for human Zinc Finger Protein GLI1 (AID 2282945); conditions: HepG2, Attagene cis-factorial reporter mRNA, GLI element; actives raise or lower the signal
Outline: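 Bidirectional curve fits relative to DMSO, using reporter mRNA levels from RT-PCR plus capillary electrophoresis. Cells were HepG2 transiently carrying cis-regulated reporter constructs, harvested 24 h after dosing.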

[10] = molecular target: Bile acid receptor (Homo sapiens) (UniProt Q96RI1); assay: ATG_IR1_CIS: Attagene CIS-FACTORIAL HepG2 Assay for human Nuclear Receptor Subfamily 1 Group H Member 4 (NR1H4), IR1 submotif (AID 2282946); conditions: IR1 reporter transcription, actives raise or lower the signal
Outline: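 Cells (human HepG2) carry transiently transfected cis-promoter reporter transcription units. Compounds are incubated 24 h, total RNA is reverse-transcribed and amplified, and labelled fragments are resolved by capillary electrophoresis. Curves use DMSO as baseline.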

[11] = ATG_GRE_CIS: Attagene CIS-FACTORIAL HepG2 Assay for human Glucocorticoid Response Elements (GRE) (AID 2282947); conditions: HepG2 GRE cis-reporter, Attagene multiplex mRNA; actives raise or lower the signal
Outline: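 Assay uses human hepatoma HepG2 cells transfected with cis-promoter reporter units, exposed 24 h. mRNA from reporters detected by RT-PCR plus capillary electrophoresis; DMSO serves as negative control and baseline.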

[12] = ATG_ISRE_CIS: Attagene CIS-FACTORIAL HepG2 Assay for human Interferon Regulatory Factor 1 (IRF1) binding to an Interferon-Stimulated Response Element (ISRE) (AID 2282948); conditions: HepG2 ISRE cis-reporter (Attagene), mRNA transcription readout; actives raise or lower the signal
Outline: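 HepG2 cells transiently transfected with multiplexed cis-promoter reporter units; after 24 h compound exposure, reporter mRNA quantified by RT-PCR, FAM labelling, HpaI digestion and capillary electrophoresis. Bidirectional fit versus DMSO baseline.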

[13] = ATG_M_32_CIS: Attagene CIS-FACTORIAL HepG2 Assay for M32 Transcription Factor (Internal Marker) (AID 2282949); conditions: HepG2 Attagene cis-factorial M32 reporter, mRNA; actives raise or lower the signal;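 further: background control marker of the multiplexed CIS panel rather than a real target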
Outline: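 Following 24 h chemical exposure of HepG2 cells transiently expressing cis-promoter reporter constructs, reporter transcript levels were determined by RT-PCR with fluorescent labelling and capillary electrophoresis, then fitted bidirectionally against DMSO.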

[14] = ATG_M_06_CIS: Attagene CIS-FACTORIAL HepG2 Assay for M06 Transcription Factor (Internal Marker) (AID 2282950); conditions: HepG2 Attagene CIS-FACTORIAL M06 internal marker reporter; actives raise or lower the signal
Outline: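 Read-out is fluorescence of labelled reporter cDNA fragments resolved by capillary electrophoresis after RT-PCR. Cells: HepG2 carrying transfected cis-promoter reporter units, treated 24 h. Gain or loss of signal fitted relative to DMSO.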

[15] = molecular target: Hypoxia-inducible factor 1-alpha (Homo sapiens) (UniProt Q16665); assay: ATG_HIF1a_CIS: Attagene CIS-FACTORIAL HepG2 Assay for human Hypoxia Inducible Factor 1 (HIF1A) (AID 2282951); conditions: HepG2 Attagene cis-factorial HIF1a reporter transcription; actives raise or lower the signal
Outline: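 Dosed 24 h, transfected HepG2 cells yielded total RNA whose reporter transcripts were RT-PCR-amplified and sized by capillary electrophoresis using fluorescent labelling; DMSO defined baseline, with gain and loss of signal both fitted.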

[16] = molecular target: Hepatocyte nuclear factor 6 (Homo sapiens) (UniProt Q9UBC0); assay: ATG_HNF6_CIS: Attagene CIS-FACTORIAL HepG2 Assay for human Hepatocyte Nuclear Factor 6 (HNF6) (AID 2282952); conditions: HepG2 Attagene cis-factorial HNF6 reporter transcription; actives raise or lower the signal
Outline: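 HepG2, transient MRTU transfection (cis promoters); 24 h chemical exposure; total RNA → oligo(dT) RT → PCR → 6-FAM labelling → HpaI cut → CE; bidirectional fit vs DMSO.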

[17] = molecular target: Heat shock factor protein 1 (Homo sapiens) (UniProt Q00613); assay: ATG_HSE_CIS: Attagene CIS-FACTORIAL HepG2 Assay for human Heat Shock Transcription Factor 1 (HSE) (AID 2282953); conditions: HepG2 HSE cis-reporter, Attagene RNA transcription; actives raise or lower the signal
Outline: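 HepG2, transient MRTU transfection, cis-promoter reporters (endogenous TF activity). 24 h compound. RNA → oligo(dT) RT → PCR → 6-FAM primer extension → HpaI cut → CE. Bidirectional fit vs DMSO.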

[18] = ATG_MRE_CIS: Attagene CIS-FACTORIAL HepG2 Assay for human Metal Responsive Element (MRE) (AID 2282954); conditions: HepG2 MRE cis-reporter transcription, Attagene multiplex; actives raise or lower the signal
Outline: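 After a 24 h chemical exposure, transiently transfected HepG2 cells yield RNA whose reporter sequences are amplified, FAM-labelled and sized by capillary electrophoresis. Curves are fitted bidirectionally relative to DMSO.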

[19] = ATG_EGR_CIS: Attagene CIS-FACTORIAL HepG2 Assay for human Early Growth Response 1 (EGR1) (AID 2282938); conditions: HepG2 Attagene CIS-FACTORIAL EGR reporter mRNA; actives raise or lower the signal
Outline: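 Endpoint derived by bidirectional fitting versus DMSO vehicle. Method: cis-promoter reporter units transfected into HepG2, 24 h dosing, RNA isolation, RT-PCR with 6-FAM primer extension and HpaI digestion, then capillary electrophoresis fluorescence detection.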

[20] = ATG_PBREM_CIS: Attagene CIS-FACTORIAL HepG2 Assay for human Phenobarbital-responsive Enhancer Module (PBREM) (AID 2282955); conditions: HepG2 PBREM cis-reporter, Attagene multiplexed transcription; actives raise or lower the signal
Outline: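 Transfected liver-derived HepG2 cells exposed 24 h; PBREM reporter transcript quantified via RT-PCR and capillary electrophoresis, with activity in either direction referenced to DMSO.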

Chain of Hypoxia-inducible factor 1-alpha (Homo sapiens) (Q16665 whole entry, looked up): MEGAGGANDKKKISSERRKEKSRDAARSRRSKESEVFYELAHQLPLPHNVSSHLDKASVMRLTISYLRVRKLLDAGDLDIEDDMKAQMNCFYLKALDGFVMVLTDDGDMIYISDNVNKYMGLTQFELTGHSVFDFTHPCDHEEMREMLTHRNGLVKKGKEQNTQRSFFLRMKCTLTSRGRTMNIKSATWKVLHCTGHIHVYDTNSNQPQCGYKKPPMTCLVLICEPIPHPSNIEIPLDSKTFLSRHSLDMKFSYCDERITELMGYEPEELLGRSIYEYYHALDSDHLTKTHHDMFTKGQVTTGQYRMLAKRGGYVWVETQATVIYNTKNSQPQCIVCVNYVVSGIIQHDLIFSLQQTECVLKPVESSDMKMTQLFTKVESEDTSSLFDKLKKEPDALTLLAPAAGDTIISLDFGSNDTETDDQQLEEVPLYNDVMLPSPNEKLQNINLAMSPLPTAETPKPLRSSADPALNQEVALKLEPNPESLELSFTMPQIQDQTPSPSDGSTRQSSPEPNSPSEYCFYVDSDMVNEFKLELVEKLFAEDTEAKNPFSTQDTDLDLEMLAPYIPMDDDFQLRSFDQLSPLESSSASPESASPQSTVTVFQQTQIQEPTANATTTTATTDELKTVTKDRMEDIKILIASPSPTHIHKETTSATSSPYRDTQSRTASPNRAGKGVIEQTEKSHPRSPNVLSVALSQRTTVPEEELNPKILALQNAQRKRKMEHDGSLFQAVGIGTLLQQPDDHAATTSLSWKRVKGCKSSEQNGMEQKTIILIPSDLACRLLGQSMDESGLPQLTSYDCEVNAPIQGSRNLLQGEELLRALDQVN
Chain of Bile acid receptor (Homo sapiens) (Q96RI1 whole entry, looked up, the tested form may be a part): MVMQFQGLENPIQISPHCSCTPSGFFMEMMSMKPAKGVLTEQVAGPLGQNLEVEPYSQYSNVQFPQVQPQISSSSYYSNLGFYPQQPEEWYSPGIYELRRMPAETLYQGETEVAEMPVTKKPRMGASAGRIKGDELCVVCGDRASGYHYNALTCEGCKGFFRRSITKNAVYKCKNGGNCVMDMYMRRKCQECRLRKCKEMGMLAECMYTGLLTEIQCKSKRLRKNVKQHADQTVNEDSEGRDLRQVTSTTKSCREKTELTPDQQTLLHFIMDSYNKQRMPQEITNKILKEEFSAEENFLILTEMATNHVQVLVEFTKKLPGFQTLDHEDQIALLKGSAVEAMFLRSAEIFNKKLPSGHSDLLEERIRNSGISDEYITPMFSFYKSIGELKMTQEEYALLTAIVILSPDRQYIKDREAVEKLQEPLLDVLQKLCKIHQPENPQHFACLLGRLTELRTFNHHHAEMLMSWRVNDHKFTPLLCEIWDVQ
Chain of Hepatocyte nuclear factor 3-beta (Homo sapiens) (Q9Y261 whole entry, looked up): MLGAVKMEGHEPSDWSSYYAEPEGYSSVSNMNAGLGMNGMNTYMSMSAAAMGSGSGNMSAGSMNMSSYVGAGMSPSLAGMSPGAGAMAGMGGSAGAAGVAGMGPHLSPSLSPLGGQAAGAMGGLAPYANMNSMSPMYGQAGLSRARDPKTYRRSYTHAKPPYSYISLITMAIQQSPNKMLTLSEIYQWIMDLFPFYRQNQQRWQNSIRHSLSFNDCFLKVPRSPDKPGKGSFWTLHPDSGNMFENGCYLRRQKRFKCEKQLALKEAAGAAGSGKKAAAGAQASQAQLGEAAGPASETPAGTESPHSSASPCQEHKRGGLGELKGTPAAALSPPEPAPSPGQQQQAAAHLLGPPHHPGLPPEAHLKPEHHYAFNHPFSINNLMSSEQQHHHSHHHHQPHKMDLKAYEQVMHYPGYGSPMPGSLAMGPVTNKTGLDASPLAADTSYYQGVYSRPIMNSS
Chain of Hepatocyte nuclear factor 6 (Homo sapiens) (Q9UBC0 whole entry, looked up): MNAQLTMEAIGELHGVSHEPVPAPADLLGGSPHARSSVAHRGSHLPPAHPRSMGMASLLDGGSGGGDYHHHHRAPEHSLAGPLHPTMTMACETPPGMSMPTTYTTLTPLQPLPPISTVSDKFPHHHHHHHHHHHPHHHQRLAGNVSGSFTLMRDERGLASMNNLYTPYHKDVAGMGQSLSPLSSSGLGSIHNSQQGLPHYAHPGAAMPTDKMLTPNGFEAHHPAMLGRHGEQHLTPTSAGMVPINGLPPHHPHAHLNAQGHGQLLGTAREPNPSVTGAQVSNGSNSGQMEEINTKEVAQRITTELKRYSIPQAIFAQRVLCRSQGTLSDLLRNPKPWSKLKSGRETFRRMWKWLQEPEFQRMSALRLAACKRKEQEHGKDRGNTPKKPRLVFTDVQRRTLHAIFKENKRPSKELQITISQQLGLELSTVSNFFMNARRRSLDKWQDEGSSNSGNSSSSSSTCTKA
Chain of Heat shock factor protein 1 (Homo sapiens) (Q00613 whole entry, looked up): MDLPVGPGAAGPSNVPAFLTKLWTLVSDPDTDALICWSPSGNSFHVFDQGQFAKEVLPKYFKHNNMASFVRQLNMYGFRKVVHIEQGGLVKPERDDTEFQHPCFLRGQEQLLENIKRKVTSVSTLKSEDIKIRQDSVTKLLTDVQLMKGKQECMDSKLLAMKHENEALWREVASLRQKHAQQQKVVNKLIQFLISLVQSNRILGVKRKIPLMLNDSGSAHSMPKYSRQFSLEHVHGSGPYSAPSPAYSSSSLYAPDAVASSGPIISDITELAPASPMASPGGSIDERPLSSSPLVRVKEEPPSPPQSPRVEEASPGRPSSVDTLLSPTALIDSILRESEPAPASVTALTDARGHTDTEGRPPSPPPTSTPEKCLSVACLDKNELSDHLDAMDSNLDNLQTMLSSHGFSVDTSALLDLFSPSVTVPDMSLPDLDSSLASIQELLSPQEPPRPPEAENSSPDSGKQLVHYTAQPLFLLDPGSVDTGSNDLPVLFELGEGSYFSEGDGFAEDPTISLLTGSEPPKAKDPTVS

CC(C)(C)c1cc(/C=C2\SC(N)=NC2=O)cc(C(C)(C)C)c1O
outcome [1]: inactive
outcome [2]: inactive
outcome [3]: inactive
outcome [4]: inactive
outcome [5]: inactive
outcome [6]: inactive
outcome [7]: inactive
outcome [8]: inactive
outcome [9]: inactive
AC50 [10]: 8.2 µM (active)
outcome [11]: inactive
AC50 [12]: 11 µM (active)
outcome [13]: inactive
outcome [14]: inactive
outcome [15]: inactive
outcome [16]: inactive
AC50 [17]: 20 µM (active)
AC50 [18]: 15 µM (active)

CC/C(=C(/CC)c1ccc(O)cc1)c1ccc(O)cc1
outcome [1]: inactive
outcome [2]: inactive
outcome [19]: inactive
outcome [3]: inactive
outcome [5]: inactive
outcome [6]: inactive
outcome [7]: inactive
outcome [9]: inactive
AC50 [10]: 15.4 µM (active) and 2.2 µM (active)
outcome [10]: inactive
outcome [11]: inactive
outcome [13]: inactive
outcome [14]: inactive
outcome [15]: inactive
outcome [16]: inactive
AC50 [17]: 20 µM (active) and 18.7 µM (active) and 20.2 µM (active)
outcome [17]: inactive
AC50 [18]: 15.2 µM (active) [middle of 4 runs]
outcome [18]: inactive

CC1=CC(=O)/C(=C(/C)O)C(=O)O1
outcome [1]: inactive
outcome [2]: inactive
outcome [3]: inactive
outcome [4]: inactive
outcome [5]: inactive
outcome [6]: inactive
outcome [7]: inactive
outcome [8]: inactive
outcome [9]: inactive
outcome [10]: inactive
outcome [11]: inactive
outcome [12]: inactive
outcome [13]: inactive
outcome [14]: inactive
outcome [15]: inactive
outcome [16]: inactive
outcome [17]: inactive
outcome [18]: inactive
outcome [20]: inactive

Cc1oc2c(NC(=O)c3c(Cl)cccc3Cl)cccc2c1C(C)(C)O
outcome [1]: inactive
outcome [2]: inactive
outcome [3]: inactive
outcome [4]: inactive
outcome [5]: inactive
AC50 [6]: 27.3 µM (active)
outcome [7]: inactive
outcome [9]: inactive
AC50 [10]: 158 µM (active)
outcome [11]: inactive
AC50 [12]: 26.8 µM (active)
outcome [13]: inactive
outcome [14]: inactive
AC50 [15]: 37.8 µM (active)
outcome [16]: inactive
AC50 [17]: 177 µM (active)
AC50 [18]: 129 µM (active)
AC50 [20]: 6.18 µM (active)

NC(=O)c1nc(-c2cccc(-c3cc(F)ccc3OCC(F)(F)C(F)(F)F)c2)n[nH]1
outcome [1]: inactive
outcome [2]: inactive
outcome [3]: inactive
outcome [4]: inactive
outcome [5]: inactive
outcome [6]: inactive
outcome [7]: inactive
outcome [9]: inactive
AC50 [10]: 51.6 µM (active)
outcome [11]: inactive
outcome [13]: inactive
outcome [14]: inactive
AC50 [15]: 2.7 µM (active)
outcome [16]: inactive
AC50 [17]: 59.9 µM (active)
AC50 [18]: 51.2 µM (active)
